This note sets out measurements from the supplement of paper PMC12067926.

Values without a mark were called inactive.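 The calls were made as follows: active = growth AUC significantly below the DMSO wells by Dunnett test; inactive = the rest.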

The test has as its system Prolinoborus 1 (Prolinoborus fasciculus). Kind of test: relative growth (AUC of 72 h growth curve relative to DMSO control, dAUC) (ratio); higher = more growth (less inhibition), active = hit call of the paper. The note with it: 20 µM. The gist of the method:
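Cultures grown to carrying capacity in Luria–Bertani medium, drawn from Icelandic stream sediment and Silwood Park soil isolates and whole sediment communities, were diluted 1:100 into 96-well plates with each chemical at 20 µM (1% DMSO) and read at A600 hourly for 72 h. The spline-integrated area under the growth curve, divided by the mean of the DMSO controls, is reported as relative growth (dAUC). Values are means of three biological replicates.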
In the case of `CCOc1cc(Oc2ccc(C(F)(F)F)cc2Cl)ccc1[N+](=O)[O-]`, the relative growth is 0.938. As to `O=C(NC(=O)c1c(F)cccc1F)Nc1ccc(OC(F)(F)C(F)OC(F)(F)F)c(Cl)c1` (stereo not drawn), the relative growth is 0.988.

Consider `Cc1cc(C)nc(Nc2ccccc2)n1`, for which the relative growth is 0.979.

With `CC(C)NC(=O)N1CC(=O)N(c2cc(Cl)cc(Cl)c2)C1=O`, the relative growth is 0.949. For `Cc1nnc(-c2ccccc2)c(=O)n1N`, the relative growth was 0.97. The result for `CSc1nc(NC(C)C)nc(NC(C)C)n1` reads 0.989; that for `C/C(=N\C#N)N(C)Cc1ccc(Cl)nc1`, 0.963. For `Cc1cccc2sc3nncn3c12`, the relative growth was 1.01. The figure for `Fc1ccc(Oc2ccnc3cc(Cl)cc(Cl)c23)cc1` is 1.03; for `COP(N)(=O)SC` (stereo not drawn) it is 0.972; for `COc1cc(OC)nc(NC(=O)NS(=O)(=O)c2ncccc2C(=O)N(C)C)n1` it is 0.999. Take `CC[C@H]1CCC[C@H](O[C@H]2CC[C@H](N(C)C)[C@@H](C)O2)[C@@H](C)C(=O)C2=C[C@@H]3[C@@H](C=C(C)[C@@H]4C[C@@H](O[C@@H]5O[C@@H](C)[C@H](OC)[C@@H](OC)[C@H]5OC)C[C@@H]34)[C@@H]2CC(=O)O1.CC[C@H]1CCC[C@H](O[C@H]2CC[C@H](N(C)C)[C@@H](C)O2)[C@@H](C)C(=O)C2=C[C@H]3[C@@H]4C[C@H](O[C@@H]5O[C@@H](C)[C@H](OC)[C@@H](OC)[C@H]5OC)C[C@H]4C=C[C@H]3C2CC(=O)O1`: the relative growth is 0.832. Take `COC(=O)N(C(=O)N1CO[C@@]2(C(=O)OC)Cc3cc(Cl)ccc3C2=N1)c1ccc(OC(F)(F)F)cc1`: the relative growth is 1. The result for `N#Cc1c[nH]cc1-c1cccc2c1OC(F)(F)O2` reads 0.978; that for `CC(C)N(C(=O)COc1nnc(C(F)(F)F)s1)c1ccc(F)cc1`, 0.963; that for `CC1(C)C(C=C(Cl)Cl)C1C(=O)OC(C#N)c1ccc(F)c(Oc2ccccc2)c1` (stereo not drawn), 1.04. The result for `Cc1c(COC(=O)[C@@H]2[C@H](/C=C(\Cl)C(F)(F)F)C2(C)C)cccc1-c1ccccc1` (racemic) reads 0.977; that for `COc1cc(C)c(C(=O)c2c(OC)ccc(Br)c2C)c(OC)c1OC`, 1.01; that for `CC(C)(C)C(O)(CCc1ccc(Cl)cc1)Cn1cncn1` (stereo not drawn), 0.931.

Regarding `CCCC(Cn1cncn1)c1ccc(Cl)cc1Cl` (stereo not drawn), the relative growth was 0.988. Take `C[C@@H]1[C@@H](c2ccc(Cl)cc2)SC(=O)N1C(=O)NC1CCCCC1`: the relative growth is 0.994. The result for `O=C1C2(Cl)C3(Cl)C4(Cl)C(Cl)(Cl)C5(Cl)C3(Cl)C1(Cl)C5(Cl)C24Cl` (stereo not drawn) reads 0.943; that for `OC(Cc1ccccc1Cl)(Cn1nc[nH]c1=S)C1(Cl)CC1` (stereo not drawn), 1.02. As for `CC1(C)[C@H](C(=O)O[C@H](C#N)c2cccc(Oc3ccccc3)c2)[C@@H]1C=C(Br)Br`, the relative growth is 1.01. The figure for `N#Cc1c(Cl)c(Cl)c(Cl)c(C#N)c1Cl` is 1.04; for `CCOc1ccc(C(C)(C)COCc2cccc(Oc3ccccc3)c2)cc1` it is 0.909; for `Cc1cc(C(F)(C(F)(F)F)C(F)(F)F)ccc1NC(=O)c1cccc(I)c1C(=O)NC(C)(C)CS(C)(=O)=O` it is 0.933. The figure for `N#Cc1nn(-c2c(Cl)cc(C(F)(F)F)cc2Cl)c(N)c1[S+]([O-])C(F)(F)F` (stereo not drawn) is 0.897. In the case of `CNC(=O)Oc1cccc2ccccc12`, the relative growth is 1. Regarding `CO/N=C(/C(=O)OC)c1ccccc1CO/N=C(\C)c1cccc(C(F)(F)F)c1`, the relative growth was 0.953. The figure for `CC1(C)CON(Cc2ccccc2Cl)C1=O` is 0.954; for `CCCN(CCC)C(=O)SCc1ccccc1` it is 1.01. As to `CC[C@H](C)[C@H]1O[C@]2(C=C[C@@H]1C)C[C@@H]1C[C@@H](C/C=C(\C)[C@@H](O[C@H]3C[C@H](OC)[C@@H](O[C@H]4C[C@H](OC)[C@@H](O)[C@H](C)O4)[C@H](C)O3)[C@@H](C)/C=C/C=C3\CO[C@@H]4[C@H](O)C(C)=C[C@@H](C(=O)O1)[C@]34O)O2.CO[C@H]1C[C@H](O[C@H]2[C@H](C)O[C@@H](O[C@@H]3/C(C)=C/C[C@@H]4C[C@@H](C[C@]5(C=C[C@H](C)[C@@H](C(C)C)O5)O4)OC(=O)[C@@H]4C=C(C)[C@@H](O)[C@H]5OC/C(=C\C=C\[C@@H]3C)[C@]54O)C[C@@H]2OC)O[C@@H](C)[C@@H]1O`, the relative growth was 0.894.
